For assay [1], the system named is Wnt5a (protein binding on small-molecule microarray). In words: small molecules binding Wnt5a protein – biophysical, small-molecule microarray, 635/667 nm fluorescence, primary screen (AID 1142).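 Further: fluorescence read at 667 nm with signal to noise per printed feature.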 To be noted: 635 nm fluorescence, higher = more signal.
The nature of assay [2]: ATP-based viability of Huh7 replicon cells – cell-based, CellTiter-Glo luminescence, basal, 48 h, cytotoxicity control for HCV replication inhibitor project, primary screen (AID 1143).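 Further: Huh7 hepatoma cells carrying a hepatitis C replication reporter with no stimulus; test concentration not given here.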 The settings on record: higher = more signal, called active from +8 up or from −8 down. (In general: In antiviral work, replicon cells carry a viral genome segment that copies itself.)
A short description of assay [3]: Pseudomonas biofilm growth suppression – PAO1 strain, BacTiter-Glo luminescence, LB-PBS, primary screen (AID 1144). To be noted: P. aeruginosa PAO1 biofilm, 12 h, higher = more signal.
Assay [4] can be described thus: basal CRE-LacZ reporter activity in PC12 – cell-based, unstimulated, primary screen (AID 1145). The settings on record: no forskolin, luminescence, 4.5 h, higher = more signal, called active from +8 up or from −8 down.
The nature of assay [5]: forskolin-driven CRE-LacZ activity in PC12 – cell-based, CRE-LacZ reporter, forskolin-stimulated, primary screen (AID 1146).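 Further: PC12 cells with 6xCRE LacZ reporter stimulated by forskolin 10 µM; beta-galactosidase reporter signal reflecting CREB driven transcription.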 To be noted: luminescence, 4.5 h, higher = more signal, called active from +8 up or from −8 down.
Assay [6] deals with Streptavidin (Streptomyces avidinii) (UniProt P22629). In words: compounds binding control protein streptavidin – biophysical, small-molecule microarray, 635/667 nm fluorescence, artefact control for SMM compound annotation, primary screen (AID 1147).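 Further: signal reflects streptavidin binding to arrayed compounds as a control protein.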 To be noted: higher = more signal.
Assay [7] in a line: probe aInhba binding on compound microarray – biochemical, small-molecule microarray, 635/667 nm fluorescence, primary screen (AID 1148).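 Further: score merges 667nm spot fluorescence with signal-to-noise for antibody binding to printed compounds.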 The settings on record: higher = more signal.
In assay [8] the target is Torsin-1A (Homo sapiens) (UniProt O14656). In words: TOR1A wild-type binding on microarray – cell lysate, small-molecule microarray, lysate, 635/667 nm, primary screen (AID 1149). To be noted: COS7 hTOR1A-WT lysate, 635 nm fluorescence, higher = more signal.
For assay [9] the target is unchanged. The assay is described as follows: torsin A mutant lysate binding on microarrays – cell lysate, small-molecule microarray, COS7 lysate, 635/667 nm fluorescence, primary screen (AID 1150).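 Further: score pools 667 nm emission and signal to noise measuring lysate protein binding.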 The settings on record: COS7 hTOR1A mutant lysate, 635 nm fluorescence, higher = more signal.
Assay [10] concerns Sonic hedgehog protein (Shh). The assay is described as follows: Sonic hedgehog microarray binding compounds – biochemical, small-molecule microarray, 635/667 nm fluorescence, primary screen (AID 1151).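 Further: Shh protein binding to compounds spotted on small-molecule microarray slides; score combines spot fluorescence intensity with signal-to-noise across triplicate slides.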 The settings on record: 635 nm fluorescence, higher = more signal.
Assay [11] is described as follows: optical density shifts of acrAB sulA E. coli – strain DRC41, OD650, 48 h, E. coli filamentation inducer project, primary screen (AID 1152).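 Further: E. coli MC1000 strain DRC41 lacking acrAB efflux pump and sulA.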 To be noted: higher = more signal, called active from +8 up or from −8 down.
Assay [12] can be described thus: probe aLefty1 binding on compound microarray – biochemical, small-molecule microarray, 635/667 nm fluorescence, primary screen (AID 1153).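 Further: score merges spot fluorescence with signal-to-noise ratio from the scanned slide images.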 The settings on record: higher = more signal.
Assay [13] is described as follows: plasmodial surface anion channel blockers, osmotic lysis – cell-based, P. falciparum Indochina, OD700, 1 h, primary screen (AID 1154). The settings on record: P. falciparum Indochina infected RBC osmotic lysis, higher = more signal, called active from +8 up or from −8 down.
The nature of assay [14]: plasmodial surface anion channel blockers, osmotic lysis – cell-based, P. falciparum Indochina, OD700, 2 h, primary screen (AID 1155).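 Further: lysis reports solute entry through the parasite surface anion channel PSAC.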 To be noted: P. falciparum Indochina infected erythrocytes, higher = more signal, called active from +8 up or from −8 down.
Assay [15] is described as follows: changes in parasitized red cell lysis, either direction – P. falciparum Indochina, OD700, 3 h, PSAC antagonist project, primary screen (AID 1156). The settings on record: P. falciparum-infected erythrocytes, osmotic lysis, higher = more signal, called active from +8 up or from −8 down.
Assay [16] in a line: plasmodial surface anion channel blockers, osmotic lysis – cell-based, P. falciparum Indochina, OD700, 18 h, primary screen (AID 1157). To be noted: P. falciparum Indochina infected erythrocytes, osmotic lysis OD700, 18 h; higher = more signal, called active from +8 up or from −8 down.
A short description of assay [17]: S6 kinase pathway phospho-S6 level changes – cell-based, A549, cytoblot, luminescence, serum-stimulated, primary screen (AID 1158).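 Further: serum-stimulated A549 lung adenocarcinoma cells; signal is phosphorylated S6 detected by cytoblot immunostaining with HRP secondary.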 The settings on record: 5 h, higher = more signal.
The target of assay [18] is NADPH oxidase 2 (Homo sapiens) (UniProt P04839). The assay is described as follows: compounds shifting NOX2 Amplex Red fluorescence – cell-based, HEK293-NOX2, PMA-stimulated, NOX inhibitor project, primary screen (AID 1159). Further: test concentration not given here. To be noted: 45 min, higher = more signal, called active from +8 up or from −8 down.
In assay [19] the target is NADPH oxidase 4 (Homo sapiens) (UniProt Q9NPH5). In words: compounds shifting NOX4 Amplex Red fluorescence – cell-based, HEK293-NOX4, tetracycline-induced, NOX inhibitor project, primary screen (AID 1160). The settings on record: HEK293-NOX4, Amplex Red H2O2 fluorescence, 45 min; higher = more signal, called active from +8 up or from −8 down.
The target in assay [20] is NADPH oxidase 5 (Homo sapiens) (UniProt Q96PH1). The assay is described as follows: compounds shifting NOX5 Amplex Red fluorescence – cell-based, HEK293-NOX5, NOX inhibitor project, primary screen (AID 1161). To be noted: HEK293-NOX5, ionomycin, 45 min, higher = more signal.

The structures appear in SMILES notation. Active and inactive are the calls of the source. Unless noted, how the calls were made is not given here.

Chain of NADPH oxidase 2 (Homo sapiens) (P04839 whole entry, looked up): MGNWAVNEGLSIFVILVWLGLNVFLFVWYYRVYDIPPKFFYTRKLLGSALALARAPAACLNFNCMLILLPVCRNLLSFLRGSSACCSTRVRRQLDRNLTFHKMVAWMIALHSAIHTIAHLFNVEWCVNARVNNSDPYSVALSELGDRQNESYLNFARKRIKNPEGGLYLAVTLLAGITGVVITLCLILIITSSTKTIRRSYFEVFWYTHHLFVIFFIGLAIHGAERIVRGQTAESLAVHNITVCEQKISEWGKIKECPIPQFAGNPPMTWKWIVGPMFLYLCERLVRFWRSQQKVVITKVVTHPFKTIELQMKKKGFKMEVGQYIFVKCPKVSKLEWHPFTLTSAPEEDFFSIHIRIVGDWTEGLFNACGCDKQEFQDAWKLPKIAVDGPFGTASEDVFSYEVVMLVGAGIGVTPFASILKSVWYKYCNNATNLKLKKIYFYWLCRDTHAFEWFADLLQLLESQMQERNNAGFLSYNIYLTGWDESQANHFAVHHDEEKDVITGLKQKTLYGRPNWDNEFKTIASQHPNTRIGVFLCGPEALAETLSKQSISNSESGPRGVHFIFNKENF
Chain of NADPH oxidase 4 (Homo sapiens) (Q9NPH5 whole entry, looked up): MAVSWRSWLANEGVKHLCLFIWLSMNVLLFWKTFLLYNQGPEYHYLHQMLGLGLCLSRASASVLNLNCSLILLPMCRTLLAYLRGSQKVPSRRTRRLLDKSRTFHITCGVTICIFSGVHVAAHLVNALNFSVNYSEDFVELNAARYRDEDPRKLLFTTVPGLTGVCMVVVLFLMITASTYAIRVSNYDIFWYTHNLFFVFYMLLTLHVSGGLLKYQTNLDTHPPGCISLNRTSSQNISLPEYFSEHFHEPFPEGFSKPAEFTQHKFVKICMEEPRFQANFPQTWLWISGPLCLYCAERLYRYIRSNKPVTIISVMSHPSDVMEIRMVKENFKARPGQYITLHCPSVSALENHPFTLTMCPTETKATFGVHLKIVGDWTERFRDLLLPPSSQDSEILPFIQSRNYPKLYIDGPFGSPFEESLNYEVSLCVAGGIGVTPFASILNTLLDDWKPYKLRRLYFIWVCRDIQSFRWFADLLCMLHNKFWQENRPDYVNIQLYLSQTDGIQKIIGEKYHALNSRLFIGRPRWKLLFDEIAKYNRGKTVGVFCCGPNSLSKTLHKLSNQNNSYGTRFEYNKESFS
Chain of Streptavidin (Streptomyces avidinii) (P22629 whole entry, looked up): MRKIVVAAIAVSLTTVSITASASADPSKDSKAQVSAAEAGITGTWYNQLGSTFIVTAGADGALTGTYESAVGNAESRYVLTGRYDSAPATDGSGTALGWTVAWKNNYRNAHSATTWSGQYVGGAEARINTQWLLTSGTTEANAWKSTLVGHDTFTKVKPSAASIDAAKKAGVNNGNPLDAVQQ
Chain of NADPH oxidase 5 (Homo sapiens) (Q96PH1 whole entry, looked up): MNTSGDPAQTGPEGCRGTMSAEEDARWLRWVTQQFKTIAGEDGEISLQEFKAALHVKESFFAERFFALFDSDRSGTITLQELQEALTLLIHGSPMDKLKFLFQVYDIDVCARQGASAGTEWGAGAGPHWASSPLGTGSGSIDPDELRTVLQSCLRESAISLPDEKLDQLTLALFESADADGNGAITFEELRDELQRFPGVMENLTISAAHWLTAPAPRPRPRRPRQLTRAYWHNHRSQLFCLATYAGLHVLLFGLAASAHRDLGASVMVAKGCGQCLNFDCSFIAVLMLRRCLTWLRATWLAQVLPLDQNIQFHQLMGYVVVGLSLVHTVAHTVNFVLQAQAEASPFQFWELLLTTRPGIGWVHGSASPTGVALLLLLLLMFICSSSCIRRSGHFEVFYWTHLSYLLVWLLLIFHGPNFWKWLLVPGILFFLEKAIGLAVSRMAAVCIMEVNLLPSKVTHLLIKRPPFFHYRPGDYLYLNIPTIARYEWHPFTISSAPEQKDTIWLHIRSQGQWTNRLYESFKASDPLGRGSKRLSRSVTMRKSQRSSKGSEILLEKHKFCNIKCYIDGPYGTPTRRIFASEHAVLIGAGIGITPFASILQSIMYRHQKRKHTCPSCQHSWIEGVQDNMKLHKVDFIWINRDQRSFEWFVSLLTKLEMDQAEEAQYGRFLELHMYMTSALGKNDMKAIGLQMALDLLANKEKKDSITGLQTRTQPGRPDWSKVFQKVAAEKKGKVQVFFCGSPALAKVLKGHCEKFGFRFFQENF
Chain of Torsin-1A (Homo sapiens) (O14656 whole entry, looked up): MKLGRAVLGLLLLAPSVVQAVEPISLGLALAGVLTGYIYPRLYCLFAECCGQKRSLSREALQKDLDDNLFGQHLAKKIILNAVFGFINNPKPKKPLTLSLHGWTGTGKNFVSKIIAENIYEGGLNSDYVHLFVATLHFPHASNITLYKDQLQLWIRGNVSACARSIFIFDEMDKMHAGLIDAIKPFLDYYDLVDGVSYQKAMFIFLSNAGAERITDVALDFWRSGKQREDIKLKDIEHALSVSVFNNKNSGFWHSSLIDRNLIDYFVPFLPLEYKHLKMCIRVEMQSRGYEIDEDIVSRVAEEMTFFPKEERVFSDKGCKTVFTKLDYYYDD

As for `C#CCCCON=C1C[C@@H](O)[C@@H](O)[C@@H]2[C@@H]3C(=O)N([C@@H](C)c4ccccc4)C(=O)[C@@H]3CC[C@@H]12`, the composite z-score in assay [1] was 0.025; in assay [6] it was 0.214; in assay [7], -0.239; in the assay with Torsin-1A (Homo sapiens) [8] it was -0.281; with Torsin-1A (Homo sapiens) [9] it was -0.434; in [10], 0.0938. Further, the composite z-score in assay [12] is 0.0824. In addition, the z-score in [2] was 0.341 (inactive); in assay [3], -0.0365 (inactive); in assay [4] it was 0.0676 (inactive); in [5], 0.227 (inactive); in [11], 0.0467 (inactive); in assay [13], 0.433 (inactive). Moreover, the z-score in assay [14] was 0.186 (inactive); in assay [15], -0.195 (inactive); in [16], -0.139 (inactive); in assay [17] it was -0.507; in assay [18], 0.362 (inactive); in assay [19], 0.574 (inactive). Further, in [20], the z-score is -0.132.
`C[C@@H]1C=CCC(=O)OC[C@H](C)C(=O)N[C@@H](Cc2ccccc2)C(=O)OC1`: the composite z-score in assay [1] was 0.033; in assay [6], -0.0535; in [7], -0.0736; with Torsin-1A (Homo sapiens) [8], 0.519; with Torsin-1A (Homo sapiens) [9] it was 0.59; in assay [10], 0.638. Also, the composite z-score in assay [12] was -0.0287. Also, the z-score in assay [2] is -3.11 (inactive); in assay [3] it was -1.23 (inactive); in [4] it was 1.43 (inactive); in assay [5], -0.846 (inactive); in assay [11], -0.596 (inactive); in assay [13], 0.296 (inactive). Also, the z-score in assay [14] was -0.506 (inactive); in assay [15], -0.307 (inactive); in assay [16], -1.2 (inactive); in [17], 0.826; in assay [18], -0.348 (inactive); in [19] it was -0.928 (inactive). Also, in assay [20], the z-score was -0.396.
Take `COc1ccc(COC(=O)NN=C2C[C@@H](O)[C@@H](O)[C@@H]3[C@@H]4C(=O)N(C[C@@H]5CCCO5)C(=O)[C@@H]4CC[C@H]23)cc1`: the composite z-score in assay [1] was -0.109; in [6], 0.669; in assay [7], 0.0275; in the assay with Torsin-1A (Homo sapiens) [8], -0.858; with Torsin-1A (Homo sapiens) [9], -0.48; in assay [10], -1.12. Moreover, the composite z-score in [12] was determined as 0.544. Also, the z-score was 0.338 (inactive) in assay [2]; 0.296 (inactive) in assay [3]; 0.159 (inactive) in assay [4]; -0.166 (inactive) in assay [5]; -0.39 (inactive) in assay [11]; 3.23 (inactive) in assay [13]. The z-score in [14] is 0.632 (inactive); in [15] it was 0.398 (inactive); in assay [16], 0.548 (inactive); in assay [17], -0.308; in [18] it was -3.46 (inactive); in assay [19], 0.223 (inactive). Moreover, the z-score in assay [20] stood at 0.0239.
Take `CC(CCN1CCc2nc(-c3ccccc3)c(-c3ccccc3)cc2C1)=NO[C@@H](C)c1cc(-c2c(C)cc(C)cc2C)no1`: the composite z-score in [1] was -0.405; in assay [6], 2.15; in assay [7], -0.159; with Torsin-1A (Homo sapiens) [8], 0.199; with Torsin-1A (Homo sapiens) [9] it was 0.153; in [10], -0.387. Further, the composite z-score in assay [12] was -0.0099. Further, the z-score in [2] was -2.58 (inactive); in [3], -0.832 (inactive); in assay [4], 2.71 (inactive); in assay [5], -0.426 (inactive); in assay [11], -1.03 (inactive); in assay [13] it was -0.0185 (inactive). Besides, the z-score in assay [14] is -0.429 (inactive); in [15] it was 1.5 (inactive); in assay [16], -1.37 (inactive); in [17], 0.831; in assay [18] it was -0.861 (inactive); in [19] it was -0.901 (inactive). In addition, in [20], the z-score is -0.296.
`COc1ccc2c(c1)O[C@@H](c1cccc(C(F)(F)F)c1)[C@H](O)C2=O`: the composite z-score in assay [1] was 0.104; in [6], 0.562; in [7] it was -0.0645; with Torsin-1A (Homo sapiens) [8], -0.0248; with Torsin-1A (Homo sapiens) [9], 0.215; in assay [10] it was 0.37. In [12], this compound showed a composite z-score of 0.0328. The z-score in [2] is -2.98 (inactive); in assay [3] it was -0.837 (inactive); in [4], 2.27 (inactive); in assay [5], -0.892 (inactive); in assay [11], 0.706 (inactive); in assay [13] it was 2.08 (inactive). Moreover, the z-score in assay [14] is 0.18 (inactive); in assay [15], 1.19 (inactive); in assay [16] it was 0.347 (inactive); in assay [17], 1.15; in [18] it was 0.00989 (inactive); in assay [19], 0.123 (inactive). Also, the z-score in [20] is -0.44.
For the compound `COc1cccc([C@H](O)Cn2cc(-c3ccc(CON=C(C)C)cc3)nn2)c1`, the composite z-score in [1] is -0.0033; in assay [6], -0.207; in assay [7], 0.0082; with Torsin-1A (Homo sapiens) [8], 0.0944; with Torsin-1A (Homo sapiens) [9], 0.271; in assay [10], -0.348. The composite z-score in [12] was -0.103. In addition, the z-score was -0.385 (inactive) in assay [2]; -0.24 (inactive) in assay [3]; 1.55 (inactive) in [4]; -0.222 (inactive) in assay [5]; 0.697 (inactive) in assay [11]; 25.6 (active) in assay [13]. Moreover, the z-score in assay [14] is 12.2 (active); in assay [15], 0.99 (inactive); in assay [16], 1.54 (inactive); in assay [17] it was -1.07; in assay [18] it was 0.0342 (inactive); in assay [19], -0.0373 (inactive). Also, in [20], the z-score was -0.169.
On to `CCN1C(=O)[C@H]2[C@H]3[C@H](O)[C@H](O)CC(=NOC(C)CN4CCCc5nc(C)c(C)cc54)[C@@H]3CC[C@H]2C1=O` (stereo not given in full), for which the composite z-score in assay [1] was 0.223; in assay [6], -0.0317; in [7] it was 0.134; with Torsin-1A (Homo sapiens) [8], 0.46; with Torsin-1A (Homo sapiens) [9] it was 0.456; in assay [10], 0.906. In [12], the composite z-score was 0.603. In addition, the z-score was 0.433 (inactive) in assay [2]; 1.17 (inactive) in assay [3]; -0.882 (inactive) in assay [4]; -0.271 (inactive) in [5]; 0.223 (inactive) in assay [11]; 1.25 (inactive) in [13]. Moreover, the z-score is 0.59 (inactive) in assay [14]; -0.121 (inactive) in assay [15]; 0.588 (inactive) in assay [16]; -0.461 in assay [17]; -1 (inactive) in assay [18]; -0.772 (inactive) in [19]. In addition, the z-score in assay [20] was -0.298.
In the case of `COc1ccc(OC[C@@H]2CC3[C@@H](c4ccc(Br)cc4)[C@H](C)CC[C@H]3C(=O)O2)cc1` (stereo not given in full), the composite z-score in assay [1] was -0.223; in assay [6] it was 0.0139; in assay [7], -0.202; with Torsin-1A (Homo sapiens) [8], 0.327; with Torsin-1A (Homo sapiens) [9], 0.832; in assay [10], 0.391. Besides, in assay [12], the composite z-score was -0.106. The z-score in assay [2] is -0.513 (inactive); in assay [3], -0.12 (inactive); in assay [4] it was 1.9 (inactive); in assay [5], -0.462 (inactive); in assay [11], -0.594 (inactive); in assay [13] it was 4.49 (inactive). Moreover, the z-score is 1.7 (inactive) in assay [14]; 0.85 (inactive) in [15]; 0.759 (inactive) in assay [16]; 0.338 in assay [17]; -0.803 (inactive) in assay [18]; -0.178 (inactive) in [19]. For the same compound, the z-score in assay [20] was -0.351.
